Test systems include DU-145 prostate; K-562 leukemia; MALME-3M melanoma; MDA-MB-231 breast; RXF 393 renal; SF-268 CNS; SF-295 CNS; SF-539 CNS; UACC-257 melanoma; M14 melanoma; HCT-15 colon; HT29 colon; SNB-75 CNS; SNB-19 CNS; U251 CNS; PC-3 prostate; SK-MEL-5 melanoma; UACC-62 melanoma; LOX IMVI melanoma; SK-MEL-28 melanoma.
Holding throughout (experiment): NCI-60 one-dose screen, 48 h (100 = growth as untreated, 0 = no growth, -100 = all killed)
Holding throughout (conditions): 10 µM unless noted

Compounds without any hit were thinned out: in the full panel of roughly 83,000, 20% have a hit.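 Note: values are percent growth. 100 is the growth of untreated cells, values between 100 and 0 indicate rising inhibition; between -100 and 0 indicates cell death.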 Unmarked numbers belong to inactive results. Calls of active or inactive are those of the source. How the source made its calls: active means growth percent below 10; inactive means the rest.

Regarding `O=[N+]([O-])c1cc([N+](=O)[O-])c(NN=C(c2ccc(O)cc2)c2ccc(O)cc2)cc1Cl`, the growth is -77.9% (active) in the test with DU-145 prostate; 101% in the test on K-562 leukemia; -51.6% (active) in the test with MALME-3M melanoma; -70.4% (active) with MDA-MB-231 breast; -76.5% (active) in the test on RXF 393 renal; -91.8% (active) in the test with SF-268 CNS. Moreover, the growth is 104% with SF-295 CNS; -51.9% (active) in the test on SF-539 CNS; -79.9% (active) in the test with UACC-257 melanoma; -86.8% (active) with M14 melanoma; -85.8% (active) in the test with HCT-15 colon; -82.6% (active) with HT29 colon. In addition, the growth is -15.6% (active) in the test on SNB-75 CNS; 89.4% in the test on SNB-19 CNS; -99.9% (active) with U251 CNS; -80.8% (active) in the test with PC-3 prostate; 59.5% with SK-MEL-5 melanoma; 18.4% in the test on UACC-62 melanoma. Further, the figures for the growth with LOX IMVI melanoma and with SK-MEL-28 melanoma were -94% (active) and -90.3% (active), respectively.

As to `COc1ccc2c(c1)C(C)Cc1c(ncnc1-n1cnc3ccccc31)N2C` (stereo not given), the growth is 23.7% with DU-145 prostate; 14.2% in the test on K-562 leukemia; 92.3% in the test with MALME-3M melanoma; 12.9% in the test on MDA-MB-231 breast; 12.8% in the test on RXF 393 renal; 37.4% in the test with SF-268 CNS. In addition, the growth in the test with SF-295 CNS was 13.6%; in the test on SF-539 CNS, 4.91% (active); with UACC-257 melanoma, 67.2%; in the test with M14 melanoma it was 18.3%; in the test on HCT-15 colon it was 16.1%; with HT29 colon, -17.8% (active). The growth in the test with SNB-75 CNS was 37.5%; in the test on SNB-19 CNS, 33.4%; with U251 CNS it was 21.4%; in the test with PC-3 prostate, 17.5%; with SK-MEL-5 melanoma, 11.2%; with UACC-62 melanoma, 39%. In addition, the figures for the growth in the test with LOX IMVI melanoma and in the test with SK-MEL-28 melanoma were 26.6% and 59.5%, respectively.

For `C#CCC(C(=O)OCC)C(=O)OCC`, the growth in the test with DU-145 prostate was 101%; with K-562 leukemia, 102%; in the test on MALME-3M melanoma, 110%; in the test with MDA-MB-231 breast it was 101%; with RXF 393 renal, 128%; with SF-268 CNS, 104%. The growth with SF-295 CNS was 103%; with SF-539 CNS it was 101%; in the test on UACC-257 melanoma, 108%; in the test on M14 melanoma it was 105%; with HCT-15 colon it was 106%; in the test on HT29 colon, 103%. The growth in the test with SNB-75 CNS was 90.5%; with SNB-19 CNS, 102%; in the test with U251 CNS, 104%; in the test with PC-3 prostate, 99.8%; with SK-MEL-5 melanoma, 105%; in the test on UACC-62 melanoma, 101%. Moreover, the values for the growth in the test with LOX IMVI melanoma and with SK-MEL-28 melanoma were 99.2% and 109%, respectively.

Consider `COc1ccc(-c2cc(-c3ccccc3)nc(SCCCCCC(=O)NO)n2)cc1`, for which the growth in the test on DU-145 prostate is 61.2%; in the test with K-562 leukemia, 26.4%; in the test on MALME-3M melanoma, 21.5%; in the test on MDA-MB-231 breast, 59.2%; in the test on RXF 393 renal, 39.2%; in the test with SF-268 CNS, 98.9%. Moreover, the growth with SF-295 CNS was 60.4%; with SF-539 CNS, 68.1%; in the test on UACC-257 melanoma it was 36.5%; in the test on M14 melanoma, 52%; in the test with HCT-15 colon it was 78.1%; in the test on HT29 colon it was 23%. In addition, the growth in the test on SNB-75 CNS is 44.1%; in the test on SNB-19 CNS it was 70.5%; in the test on U251 CNS, 56.4%; in the test on PC-3 prostate, 70.7%; in the test with SK-MEL-5 melanoma, 33.2%; in the test on UACC-62 melanoma it was 26.2%. In addition, the growth is 59.2% in the test with LOX IMVI melanoma and 49.3% in the test on SK-MEL-28 melanoma.

With `COc1ccc(-c2nc3ccccn3c2/C=C/C(=O)c2cc(OC)c(OC)c(OC)c2)cc1OC`, the growth was 12.7% with DU-145 prostate; 14.6% in the test with K-562 leukemia; 45.9% in the test with MALME-3M melanoma; 21.4% in the test with MDA-MB-231 breast; 27.8% with RXF 393 renal; 26.2% in the test on SF-268 CNS. Also, the growth in the test on SF-295 CNS was 4.4% (active); in the test on SF-539 CNS, -25.1% (active); with UACC-257 melanoma it was 52.8%; with M14 melanoma, 13.4%; in the test on HCT-15 colon it was 22.1%; with HT29 colon, 16.7%. Also, the growth in the test on SNB-75 CNS is 46.1%; in the test on SNB-19 CNS it was 29.8%; with U251 CNS, 7.81% (active); with PC-3 prostate it was 26.1%; in the test with SK-MEL-5 melanoma, -86.7% (active); in the test with UACC-62 melanoma, 19.9%. In addition, the results for the growth in the test with LOX IMVI melanoma and with SK-MEL-28 melanoma were 4.18% (active) and 29.1%, respectively.

With `COc1ccc(-c2cc(-c3ccc(OC)c(OC)c3)nc(SCCCCCC(=O)NO)n2)cc1`, the growth in the test on DU-145 prostate was 58.8%; in the test on K-562 leukemia it was 26.1%; with MALME-3M melanoma, 19.4%; with MDA-MB-231 breast, 42.2%; in the test with RXF 393 renal, 42.1%; in the test on SF-268 CNS it was 82.3%. Also, the growth in the test with SF-295 CNS is 72.9%; in the test on SF-539 CNS, 55.4%; with UACC-257 melanoma it was 41.8%; in the test with M14 melanoma, 47.7%; with HCT-15 colon, 96.5%; in the test on HT29 colon it was 31.3%. Moreover, the growth in the test on SNB-75 CNS is 46.2%; in the test on SNB-19 CNS it was 65.8%; in the test on U251 CNS, 38.3%; in the test on PC-3 prostate, 64.5%; in the test with SK-MEL-5 melanoma it was 31.9%; with UACC-62 melanoma, 24%. Moreover, the results for the growth in the test with LOX IMVI melanoma and in the test on SK-MEL-28 melanoma were 56.9% and 35.5%, respectively.

The record behind these values is PubChem BioAssay (NCI).
